# Results: PubChem BioAssay (EPA / NIEHS)
# Records with an inconclusive call do not appear. Activity calls are given as the source filed them. How the source made its calls: active means hit-call score of the fitted dose curve at least 0.9, where 1 is the maximum; inconclusive means response in the unintended direction; inactive means score below 0.9.
# Tests used:
# [1] = target: human Dual Specificity Protein Phosphatase 3 (DUSP3), DUSP3 (gene 1845) (UniProt P51452); assay: NVS_ENZ_hDUSP3: NovaScreen (NVS) Enzymatic Assay for human Dual Specificity Protein Phosphatase 3 (DUSP3) (AID 2283152);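 further: phosphatase activity of recombinant human DUSP3 on a fluorogenic substrate without cells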
# Chain of human Dual Specificity Protein Phosphatase 3 (DUSP3), DUSP3 (gene 1845) (P51452 whole entry, looked up): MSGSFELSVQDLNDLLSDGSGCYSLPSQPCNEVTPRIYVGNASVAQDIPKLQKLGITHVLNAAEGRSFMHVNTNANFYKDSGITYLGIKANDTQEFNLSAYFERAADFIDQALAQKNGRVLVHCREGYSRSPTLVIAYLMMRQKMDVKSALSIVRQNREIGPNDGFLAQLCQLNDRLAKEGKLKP
# How it was run: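 Cell-free fluorescence-intensity enzyme activity assay with recombinant protein and substrate; loss of signal fitted relative to DMSO baseline. Primary screen in duplicate at 25 uM, actives then run in concentration series; measured 0 h after dosing.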
# [2] = target: human Colony Stimulating Factor 1 Receptor (CSF1R), CSF1R (gene 1436) (UniProt P07333); assay: NVS_ENZ_hCSF1R: NovaScreen (NVS) Enzymatic Assay for human Colony Stimulating Factor 1 Receptor (CSF1R) (AID 2283150)
# Chain of human Colony Stimulating Factor 1 Receptor (CSF1R), CSF1R (gene 1436) (P07333 whole entry, looked up): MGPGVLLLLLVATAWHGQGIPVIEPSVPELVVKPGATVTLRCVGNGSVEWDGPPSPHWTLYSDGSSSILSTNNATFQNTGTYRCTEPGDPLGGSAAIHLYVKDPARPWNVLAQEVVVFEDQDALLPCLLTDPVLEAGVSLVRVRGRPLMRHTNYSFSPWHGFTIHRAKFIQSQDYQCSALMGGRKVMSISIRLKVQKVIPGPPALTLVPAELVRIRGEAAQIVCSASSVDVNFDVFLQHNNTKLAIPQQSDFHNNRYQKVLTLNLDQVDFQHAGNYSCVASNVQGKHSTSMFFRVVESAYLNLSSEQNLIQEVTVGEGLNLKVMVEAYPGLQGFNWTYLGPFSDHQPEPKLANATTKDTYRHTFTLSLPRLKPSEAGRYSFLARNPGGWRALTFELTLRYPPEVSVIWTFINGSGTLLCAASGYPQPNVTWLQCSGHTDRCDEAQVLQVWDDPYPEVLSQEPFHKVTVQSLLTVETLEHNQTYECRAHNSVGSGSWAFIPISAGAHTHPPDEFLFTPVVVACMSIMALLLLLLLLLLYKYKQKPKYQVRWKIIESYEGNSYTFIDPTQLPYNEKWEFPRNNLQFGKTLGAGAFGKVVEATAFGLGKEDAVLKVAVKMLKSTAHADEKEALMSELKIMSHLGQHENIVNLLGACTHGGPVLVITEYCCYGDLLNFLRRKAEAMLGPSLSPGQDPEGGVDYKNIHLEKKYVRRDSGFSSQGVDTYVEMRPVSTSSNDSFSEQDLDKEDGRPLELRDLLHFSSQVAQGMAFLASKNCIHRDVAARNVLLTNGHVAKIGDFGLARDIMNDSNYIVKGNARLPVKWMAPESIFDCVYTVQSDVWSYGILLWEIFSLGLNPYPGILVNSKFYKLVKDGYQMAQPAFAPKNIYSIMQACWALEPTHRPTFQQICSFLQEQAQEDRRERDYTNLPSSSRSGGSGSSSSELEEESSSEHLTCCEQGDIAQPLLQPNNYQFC
# How it was run: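 Compounds screened in duplicate at 25 uM, then concentration-response (top 50 uM) for those passing threshold such as 30% inhibition; recombinant CSF1R activity measured 1 h post-dosing via fluorescent substrate/product mobility-shift separation, loss of signal versus DMSO.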
# [3] = target: human Fibroblast Growth Factor Receptor 1 (FGFR1), FGFR1 (gene 2260) (UniProt P11362); assay: NVS_ENZ_hFGFR1: NovaScreen (NVS) Enzymatic Assay for human Fibroblast Growth Factor Receptor 1 (FGFR1) (AID 2283159);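 on AC50: hits lower the signal so potencies describe inhibitors of the kinase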
# Chain of human Fibroblast Growth Factor Receptor 1 (FGFR1), FGFR1 (gene 2260) (P11362 whole entry, looked up): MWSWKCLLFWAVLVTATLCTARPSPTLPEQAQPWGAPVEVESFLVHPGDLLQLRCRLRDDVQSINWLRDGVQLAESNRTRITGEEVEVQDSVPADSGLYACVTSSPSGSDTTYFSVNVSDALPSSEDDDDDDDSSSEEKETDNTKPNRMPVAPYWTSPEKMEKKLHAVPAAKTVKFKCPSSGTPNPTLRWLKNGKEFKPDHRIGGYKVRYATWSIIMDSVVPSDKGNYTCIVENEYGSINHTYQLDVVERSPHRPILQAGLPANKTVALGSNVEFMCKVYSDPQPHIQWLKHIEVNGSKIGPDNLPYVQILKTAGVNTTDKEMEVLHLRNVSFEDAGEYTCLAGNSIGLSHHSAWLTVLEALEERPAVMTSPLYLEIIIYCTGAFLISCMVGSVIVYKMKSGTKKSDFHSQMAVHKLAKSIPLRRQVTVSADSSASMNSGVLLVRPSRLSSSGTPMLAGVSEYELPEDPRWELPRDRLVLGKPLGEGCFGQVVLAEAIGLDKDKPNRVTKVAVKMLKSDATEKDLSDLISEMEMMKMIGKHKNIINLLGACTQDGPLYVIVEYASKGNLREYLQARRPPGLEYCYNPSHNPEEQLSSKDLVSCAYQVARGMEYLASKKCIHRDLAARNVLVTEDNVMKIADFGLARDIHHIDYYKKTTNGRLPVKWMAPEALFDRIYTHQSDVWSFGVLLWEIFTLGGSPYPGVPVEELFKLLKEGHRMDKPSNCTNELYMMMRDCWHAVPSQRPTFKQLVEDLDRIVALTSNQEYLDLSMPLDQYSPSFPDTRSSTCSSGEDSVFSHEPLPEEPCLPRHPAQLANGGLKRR
# How it was run: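 Cell-free recombinant kinase with fluorescent substrate, product separated by electrophoretic mobility shift; read 1 hour after dosing, loss of signal relative to DMSO. Initial screen in duplicate at 25 uM, actives followed in concentration series.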
# [4] = target: human Ephrin type-A Receptor 1 (EphA1), EPHA1 (gene 2041) (UniProt P21709); assay: NVS_ENZ_hEphA1: NovaScreen (NVS) Enzymatic Assay for human Ephrin type-A Receptor 1 (EphA1) (AID 2283158);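 further: activity is signal loss versus DMSO meaning EphA1 kinase inhibition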
# Chain of human Ephrin type-A Receptor 1 (EphA1), EPHA1 (gene 2041) (P21709 whole entry, looked up): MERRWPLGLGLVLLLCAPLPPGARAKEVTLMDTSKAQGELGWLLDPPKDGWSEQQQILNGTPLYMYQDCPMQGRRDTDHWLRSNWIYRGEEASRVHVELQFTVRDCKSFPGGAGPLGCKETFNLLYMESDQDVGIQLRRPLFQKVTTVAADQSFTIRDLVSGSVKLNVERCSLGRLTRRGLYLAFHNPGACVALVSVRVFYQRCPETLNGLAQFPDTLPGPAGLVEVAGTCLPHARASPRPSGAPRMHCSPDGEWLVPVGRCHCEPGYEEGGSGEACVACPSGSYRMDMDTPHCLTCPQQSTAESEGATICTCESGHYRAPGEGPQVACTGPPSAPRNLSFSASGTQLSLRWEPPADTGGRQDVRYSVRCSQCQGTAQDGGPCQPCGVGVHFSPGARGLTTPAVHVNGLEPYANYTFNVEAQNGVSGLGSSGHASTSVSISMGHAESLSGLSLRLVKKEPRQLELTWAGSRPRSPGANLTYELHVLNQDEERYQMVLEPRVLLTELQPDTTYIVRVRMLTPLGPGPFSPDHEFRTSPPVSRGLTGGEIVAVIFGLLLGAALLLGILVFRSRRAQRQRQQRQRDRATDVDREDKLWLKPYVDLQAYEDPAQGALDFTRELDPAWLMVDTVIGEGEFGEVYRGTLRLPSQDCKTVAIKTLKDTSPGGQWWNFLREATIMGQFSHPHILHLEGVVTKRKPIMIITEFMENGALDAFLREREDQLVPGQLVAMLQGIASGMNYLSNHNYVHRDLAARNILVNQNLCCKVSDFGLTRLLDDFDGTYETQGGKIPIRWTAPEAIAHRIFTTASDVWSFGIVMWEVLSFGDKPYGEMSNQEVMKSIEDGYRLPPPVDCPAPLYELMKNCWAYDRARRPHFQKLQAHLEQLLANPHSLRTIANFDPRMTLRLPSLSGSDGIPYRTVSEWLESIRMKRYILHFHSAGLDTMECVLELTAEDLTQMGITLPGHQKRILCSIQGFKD
# How it was run: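 Biochemical kinase assay run cell-free; 1 h incubation; readout is fluorescence with mobility-shift separation of product. Concentration-response up to 50 uM for actives from a 25 uM screen.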
# [5] = target: human Casein Kinase 1-delta (CK1D), CSNK1D (gene 1453) (UniProt P48730); assay: NVS_ENZ_hCK1D: NovaScreen (NVS) Enzymatic Assay for human Casein Kinase 1-delta (CK1D) (AID 2283148)
# Chain of human Casein Kinase 1-delta (CK1D), CSNK1D (gene 1453) (P48730 whole entry, looked up): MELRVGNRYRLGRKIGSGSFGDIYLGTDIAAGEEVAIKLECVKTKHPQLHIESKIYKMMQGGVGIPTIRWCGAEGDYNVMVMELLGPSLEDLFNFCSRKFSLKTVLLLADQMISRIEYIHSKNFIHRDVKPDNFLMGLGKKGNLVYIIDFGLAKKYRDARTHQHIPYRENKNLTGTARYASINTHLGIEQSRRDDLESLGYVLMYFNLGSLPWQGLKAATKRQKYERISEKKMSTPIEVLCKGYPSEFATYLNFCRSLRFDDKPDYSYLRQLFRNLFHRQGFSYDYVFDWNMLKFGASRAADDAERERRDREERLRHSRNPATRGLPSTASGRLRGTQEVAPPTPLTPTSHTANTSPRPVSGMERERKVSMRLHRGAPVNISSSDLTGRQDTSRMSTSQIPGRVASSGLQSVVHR
# How it was run: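 Recombinant human CK1-delta, cell-free; fluorescent substrate with electrophoretic mobility-shift separation of product, read 1 h after dosing. Single 25 uM duplicate screen, then concentration-response up to 50 uM; loss of signal vs DMSO.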
# [6] = target: Histone deacetylase 3 (Homo sapiens) (UniProt O15379); assay: NVS_ENZ_hHDAC3: NovaScreen (NVS) Enzymatic Assay for human Histone Deacetylase 3 (HDAC3) (AID 2283163)
# How it was run: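 Cell-free enzyme format: loss of fluorescent product after mobility-shift separation, 1 h incubation, recombinant human HDAC3. Single 25 uM duplicate screen first, then concentration series to a 50 uM top for hits; DMSO as baseline.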
# [7] = target: Glycogen synthase kinase-3 beta (Homo sapiens) (UniProt P49841); assay: NVS_ENZ_hGSK3b: NovaScreen (NVS) Enzymatic Assay for human Glycogen Synthase Kinase-3 beta (GSK3b) (AID 2283165)
# How it was run: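 Recombinant enzyme with specific fluorescent substrate, 1 h, product separated by electrophoretic mobility shift. Primary duplicate screen at 25 uM; actives (e.g. 30% inhibition) followed in singleton concentration-response to 50 uM. Signal loss fitted versus DMSO.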
# [8] = target: human Esterase Plasma (ES), BCHE (gene 590) (UniProt P06276); assay: NVS_ENZ_hES: NovaScreen (NVS) Enzymatic Assay for human Esterase Plasma (ES) (AID 2283157)
# How it was run: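 Human plasma-derived enzyme, cell-free, colorimetric readout at 0.25 h. Primary screen 25 uM in duplicate; hits (e.g. ≥30% inhibition) rerun singleton up to 50 uM. DMSO = negative control/baseline.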
# [9] = target: human Epidermal Growth Factor Receptor (EGFR), EGFR (gene 1956) (UniProt P00533); assay: NVS_ENZ_hEGFR: NovaScreen (NVS) Enzymatic Assay for human Epidermal Growth Factor Receptor (EGFR) (AID 2283151)
# Chain of human Epidermal Growth Factor Receptor (EGFR), EGFR (gene 1956) (P00533 whole entry, looked up): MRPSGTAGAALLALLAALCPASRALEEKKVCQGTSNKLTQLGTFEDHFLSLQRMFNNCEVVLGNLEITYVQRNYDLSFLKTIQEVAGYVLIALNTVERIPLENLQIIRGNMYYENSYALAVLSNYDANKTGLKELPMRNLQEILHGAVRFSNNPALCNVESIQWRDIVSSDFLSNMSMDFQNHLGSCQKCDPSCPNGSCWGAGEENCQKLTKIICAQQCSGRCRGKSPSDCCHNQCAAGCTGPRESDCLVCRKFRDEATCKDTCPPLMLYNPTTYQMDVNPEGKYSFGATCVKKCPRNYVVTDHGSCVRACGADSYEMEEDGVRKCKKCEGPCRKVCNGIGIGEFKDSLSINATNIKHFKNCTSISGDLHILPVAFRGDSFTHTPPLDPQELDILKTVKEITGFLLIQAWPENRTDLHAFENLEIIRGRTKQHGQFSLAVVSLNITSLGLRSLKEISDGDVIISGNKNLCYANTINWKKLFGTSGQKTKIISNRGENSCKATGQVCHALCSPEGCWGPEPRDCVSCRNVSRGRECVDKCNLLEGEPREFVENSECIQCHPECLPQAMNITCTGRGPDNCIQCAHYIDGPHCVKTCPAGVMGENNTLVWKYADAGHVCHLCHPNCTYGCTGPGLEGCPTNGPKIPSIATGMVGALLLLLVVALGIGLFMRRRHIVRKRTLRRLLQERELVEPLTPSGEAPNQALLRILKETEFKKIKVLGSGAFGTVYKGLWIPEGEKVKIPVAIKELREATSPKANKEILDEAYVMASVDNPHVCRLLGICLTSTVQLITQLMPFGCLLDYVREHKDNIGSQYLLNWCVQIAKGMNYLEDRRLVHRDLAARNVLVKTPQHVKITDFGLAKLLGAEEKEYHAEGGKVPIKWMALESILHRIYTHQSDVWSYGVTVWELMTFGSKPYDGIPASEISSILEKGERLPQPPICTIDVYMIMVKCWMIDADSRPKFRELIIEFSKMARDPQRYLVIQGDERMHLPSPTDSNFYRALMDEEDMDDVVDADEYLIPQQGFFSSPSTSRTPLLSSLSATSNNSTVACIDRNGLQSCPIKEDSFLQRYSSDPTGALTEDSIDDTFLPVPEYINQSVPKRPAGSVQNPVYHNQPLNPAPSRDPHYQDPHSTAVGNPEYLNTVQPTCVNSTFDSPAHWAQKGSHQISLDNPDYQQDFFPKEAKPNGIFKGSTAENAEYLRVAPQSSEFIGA
# How it was run: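 Cell-free kinase assay, fluorescence plus electrophoretic mobility shift separating substrate and product, read 1 hour after dosing; loss of signal vs DMSO. Duplicate screen at 25 uM, then concentration-response to 50 uM.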
# [10] = target: human Mitogen-Activated Protein Kinase 1 (MAPK 1), MAPK1 (gene 5594) (UniProt P28482); assay: NVS_ENZ_hMAPK1: NovaScreen (NVS) Enzymatic Assay for human Mitogen-Activated Protein Kinase 1 (MAPK 1) (AID 2283175)
# Chain of human Mitogen-Activated Protein Kinase 1 (MAPK 1), MAPK1 (gene 5594) (P28482 whole entry, looked up): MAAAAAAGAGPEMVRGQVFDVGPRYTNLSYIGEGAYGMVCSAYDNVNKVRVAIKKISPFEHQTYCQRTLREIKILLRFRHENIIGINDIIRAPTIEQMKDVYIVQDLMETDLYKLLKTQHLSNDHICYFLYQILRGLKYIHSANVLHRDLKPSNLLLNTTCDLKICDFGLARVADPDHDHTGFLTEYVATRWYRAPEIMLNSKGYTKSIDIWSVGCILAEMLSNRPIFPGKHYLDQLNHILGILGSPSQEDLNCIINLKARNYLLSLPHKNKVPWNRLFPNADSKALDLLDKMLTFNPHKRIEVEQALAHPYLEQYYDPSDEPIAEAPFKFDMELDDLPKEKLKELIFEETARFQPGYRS
# How it was run: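 Cell-free recombinant human MAPK1 enzymatic assay, fluorescence/electrophoretic mobility shift read at 1 h; loss of signal vs DMSO. Primary screen in duplicate at 25 uM; actives (e.g. ≥30% inhibition) run as concentration-response up to 50 uM.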
# [11] = target: human Elastase, ELANE (gene 1991) (UniProt P08246); assay: NVS_ENZ_hElastase: NovaScreen (NVS) Enzymatic Assay for human Elastase (AID 2283153)
# How it was run: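 Concentration-response to 50 uM max, run singly for chemicals passing a threshold (e.g., 30% inhibition) in a duplicate 25 uM single-point screen. Neutrophil-derived human elastase, absorbance read-out of enzyme activity at 1.5 h; DMSO baseline.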
# [12] = target: human Ephrin type-A Receptor 2 (EphA2), EPHA2 (gene 1969) (UniProt P29317); assay: NVS_ENZ_hEphA2: NovaScreen (NVS) Enzymatic Assay for human Ephrin type-A Receptor 2 (EphA2) (AID 2283155)
# How it was run: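 Enzyme activity of recombinant EphA2 read by fluorescence after mobility-shift separation, 1 h after dosing. Chemicals first tested at 25 uM (duplicate); those passing threshold run as concentration series, top 50 uM, single replicate, relative to DMSO.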
# [13] = target: human Aurora Kinase A - serine/threonine-protein Kinase 6 (AurA), AURKA (gene 6790) (UniProt O14965); assay: NVS_ENZ_hAurA: NovaScreen (NVS) Enzymatic Assay for human Aurora Kinase A - serine/threonine-protein Kinase 6 (AurA) (AID 2283142)
# How it was run: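 Recombinant human AurA activity read by fluorescence after mobility-shift separation of product from substrate; 1 hour incubation. Chemicals first run in duplicate at 25 uM, then concentration series to 50 uM if over threshold; fitted relative to DMSO.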
# CDK2 (gene 1017) = CDK2 (gene 1017) (UniProt P24941); assay: NVS_ENZ_hCDK2: NovaScreen (NVS) Enzymatic Assay for human Cyclin-Cependent Kinase 2 (CDK2) (AID 2283144)
# How it was run: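 Compounds screened in duplicate at 25 uM, then in singleton concentration-response to a maximum of 50 uM, against recombinant CDK2; kinase activity read 1 hr after dosing by fluorescence with mobility-shift separation of substrate and product.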
# [14] = target: human c-Jun N-terminal Kinases (JNK2), MAPK9 (gene 5601) (UniProt P45984); assay: NVS_ENZ_hJNK2: NovaScreen (NVS) Enzymatic Assay for human c-Jun N-terminal Kinases (JNK2) (AID 2283171)
# How it was run: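 Chemicals first tested in duplicate at 25 uM, then in singleton concentration series up to 50 uM, against extracted JNK2 enzyme. Activity loss read by fluorescence with mobility-shift separation 1 h post-dose; DMSO baseline.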
# [15] = target: human AKT serine/threonine Kinase 2 (AKT2), AKT2 (gene 208) (UniProt P31751); assay: NVS_ENZ_hAKT2: NovaScreen (NVS) Enzymatic Assay for human AKT serine/threonine Kinase 2 (AKT2) (AID 2283141)
# How it was run: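 Cell-free fluorescence/electrophoretic mobility shift readout of recombinant human AKT2 activity, 1 h after chemical dosing. Duplicate primary screen at 25 uM, then singleton concentration-response up to 50 uM; loss of signal versus DMSO baseline.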
# [16] = target: human IkappaB Kinase alpha (IKKa), CHUK (gene 1147) (UniProt O15111); assay: NVS_ENZ_hIKKa: NovaScreen (NVS) Enzymatic Assay for human IkappaB Kinase alpha (IKKa) (AID 2283167)
# How it was run: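 Compounds first run in duplicate at 25 uM, those meeting threshold (e.g. 30% inhibition) retested to maximum 50 uM. Enzyme activity of recombinant IKKa measured by fluorescence with electrophoretic mobility shift separation, 1 hour post-dosing, DMSO baseline.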
# [17] = target: human Insulin Receptor (InsR), INSR (gene 3643) (UniProt P06213); assay: NVS_ENZ_hInsR: NovaScreen (NVS) Enzymatic Assay for human Insulin Receptor (InsR) (AID 2283168)
# How it was run: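 Cell-free enzyme assay read 1 h post-dose by fluorescence after substrate/product mobility-shift separation. Duplicate 25 uM primary screen, then singleton concentration-response up to 50 uM for compounds passing threshold; loss of signal vs DMSO.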
# [18] = target: human FYN Proto-Oncogene, Src family Tyrosine Kinase (Fyn), FYN (gene 2534) (UniProt P06241); assay: NVS_ENZ_hFyn: NovaScreen (NVS) Enzymatic Assay for human FYN Proto-Oncogene, Src family Tyrosine Kinase (Fyn) (AID 2283161)
# How it was run: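 Cell-free kinase activity read by fluorescence after mobility-shift separation of substrate and product, 1 h post-dose. Initial single concentration 25 uM in duplicate, then concentration-response follow-up; DMSO baseline.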
# [19] = target: human LYN Proto-Oncogene, Src family Tyrosine Kinase (LynA), LYN (gene 4067) (UniProt P07948); assay: NVS_ENZ_hLynA: NovaScreen (NVS) Enzymatic Assay for human LYN Proto-Oncogene, Src family Tyrosine Kinase (LynA) (AID 2283173)
# How it was run: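 Recombinant kinase with fluorescent substrate; product separated from substrate by electrophoretic mobility shift and read 1 h after dosing. Duplicate screen at 25 uM, then concentration-response up to 50 uM; activity scored as signal loss against DMSO.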
compound,measurement,setting,value
O=c1ssc(Cl)c1Cl,AC50,[1],6.98 µM (active)
CSC(C)(C)C=NO,outcome,[2],inactive
same,outcome,[3],inactive
Nc1ccc(Cl)cc1,outcome,[4],inactive
CCOS(=O)(=O)OCC,outcome,[5],inactive
same,outcome,[6],inactive
same,outcome,[7],inactive
CCCCN(CCCC)SN(C)C(=O)Oc1cccc2c1OC(C)(C)C2,outcome,[8],inactive
O=P1(N(CCCl)CCCl)NCCCO1 (stereo not given),outcome,[9],inactive
same,outcome,[8],inactive
same,outcome,[3],inactive
CC(C)Nc1ccc(Nc2ccccc2)cc1,AC50,[1],2.71 µM (active)
same,outcome,[4],inactive
ClC1=C(Cl)C2(Cl)C3C(Cl)C(Cl)CC3C1(Cl)C2(Cl)Cl (stereo not given),outcome,[9],inactive
same,outcome,[3],inactive
same,outcome,[10],inactive
CCC(C)(C)c1ccc(O)cc1,outcome,[2],inactive
same,outcome,[7],inactive
c1ccc2c(c1)Nc1ccccc1S2,outcome,[11],inactive
CC1(C)CN=C(NN=C(/C=C/c2ccc(C(F)(F)F)cc2)/C=C/c2ccc(C(F)(F)F)cc2)NC1,AC50,[3],13.6 µM (active)
ClC(Cl)(Cl)c1ccccc1,outcome,[3],inactive
Cc1ccc2c(c1N)C(=O)c1ccccc1C2=O,AC50,[4],19.2 µM (active)
O=[N+]([O-])c1ccccc1,outcome,[5],inactive
same,outcome,[3],inactive
Cc1ccc([N+](=O)[O-])cc1C,outcome,[12],inactive
CCOC(=O)c1ccccc1C(=O)OCC,outcome,[7],inactive
CC(C)(C)OOC(C)(C)C,outcome,[13],inactive
same,outcome,CDK2 (gene 1017),inactive
same,outcome,[2],inactive
same,outcome,[9],inactive
same,outcome,[4],inactive
same,outcome,[7],inactive
same,outcome,[14],inactive
same,outcome,[10],inactive
CC(C)(C)c1ccc(O)cc1,outcome,[15],inactive
same,outcome,[7],inactive
CCCCN(CCCC)N=O,outcome,[3],inactive
CCOP(=S)(S)OCC,AC50,[1],19.9 µM (active)
OCC1CO1 (stereo not given),outcome,[7],inactive
CCOP(=S)(OCC)SCSc1ccc(Cl)cc1,AC50,[1],17.3 µM (active)
Cc1ccc(O)cc1C,outcome,[5],inactive
same,outcome,[9],inactive
same,outcome,[7],inactive
same,outcome,[14],inactive
same,outcome,[10],inactive
CCOP(=S)(OCC)SCn1nnc2ccccc2c1=O,AC50,[1],19.6 µM (active)
CC(Cl)(Cl)C(=O)O,outcome,[4],inactive
Nc1ccc2ccccc2c1,AC50,[8],13.7 µM (active)
same,outcome,[7],inactive
O=P(Oc1ccccc1)(Oc1ccccc1)Oc1ccccc1,outcome,[12],inactive
same,outcome,[16],inactive
same,outcome,[17],inactive
CCCCc1ccccc1,outcome,[18],inactive
c1ccc(OP(Oc2ccccc2)Oc2ccccc2)cc1,outcome,[5],inactive
same,AC50,[11],37 µM (active)
same,outcome,[7],inactive
CCNc1nc(Cl)nc(NC(C)(C)C)n1,outcome,[8],inactive
same,outcome,[3],inactive
Cc1cccc(N)c1,outcome,[16],inactive
same,outcome,[19],inactive
